A3A deaminase = inhibitors of human APOBEC3A DNA deaminase; P31941; 330,000 tested, 0.41% active; inhibition, % at 20 µM; AID 493011; recombinant A3A, FAM/TAMRA ssDNA deamination fluorescence;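 active means at least 40% inhibition at 20 µM here, with at most 30% in a related deaminase screen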;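 further: plate controls were A3A with DMSO for no effect and wells lacking A3A enzyme for full effect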
aDG glyco act = increases alpha dystroglycan glycosylation | AID 624168 | 360,000 tested, 0.22% active | activation, % at 10 µM | Pro5-aDG cells, alpha-DG glycosylation AlphaScreen (IIH6); 0% Pro5, 100% B10-LARGE cell signal;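 active means activation of at least 8% versus controls, or a plate z-score of at least 8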;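 further: Pro5 are CHO cells carrying HIG-tagged alpha-DG that lacks glycosylation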
ALR inh = human ALR oxidase inhibition via reduced H2O2; purified ALR, DTT oxidation, H2O2 HRP-luminol luminescence; inhibition, % (no concentration beside the values); 290,000 tested, 3.8% active; AID 485317;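 active means mean replicate inhibition above about 79%, with every replicate also reaching it, limit read from the data; inconclusive means only one of the two criteria met; inactive means mean below limit and not every replicate reaching it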
PHOSPHO1 block = blocks human PHOSPHO1 phosphatase activity | inhibition, % at 13.3 µM | Q8TCT1 | recombinant PHOSPHO1, absorbance phosphatase assay | 290,000 tested, 1.1% active; in the data active means inhibition above about 60%
Target sequence (Q8TCT1 whole entry, looked up): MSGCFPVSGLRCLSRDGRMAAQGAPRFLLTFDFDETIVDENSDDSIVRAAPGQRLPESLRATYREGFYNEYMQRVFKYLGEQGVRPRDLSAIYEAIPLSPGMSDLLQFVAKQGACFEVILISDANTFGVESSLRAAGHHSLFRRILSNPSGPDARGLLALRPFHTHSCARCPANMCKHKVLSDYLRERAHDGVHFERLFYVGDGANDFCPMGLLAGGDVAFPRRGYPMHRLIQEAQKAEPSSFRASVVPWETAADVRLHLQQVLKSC
A3G deaminase = blocks human APOBEC3G single-stranded DNA deamination | Q9HC16 | recombinant A3G, ssDNA deamination FAM/TAMRA fluorescence | inhibition, % at 20 µM | 330,000 tested, 0.28% active | AID 493012;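 active means inhibition of at least 40% at 20 µM, with no more than 30% in the related APOBEC3A deaminase screen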;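 further: plate controls were DMSO wells with A3G for no effect and wells lacking A3G enzyme for full effect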
Target sequence (Q9HC16 whole entry, looked up): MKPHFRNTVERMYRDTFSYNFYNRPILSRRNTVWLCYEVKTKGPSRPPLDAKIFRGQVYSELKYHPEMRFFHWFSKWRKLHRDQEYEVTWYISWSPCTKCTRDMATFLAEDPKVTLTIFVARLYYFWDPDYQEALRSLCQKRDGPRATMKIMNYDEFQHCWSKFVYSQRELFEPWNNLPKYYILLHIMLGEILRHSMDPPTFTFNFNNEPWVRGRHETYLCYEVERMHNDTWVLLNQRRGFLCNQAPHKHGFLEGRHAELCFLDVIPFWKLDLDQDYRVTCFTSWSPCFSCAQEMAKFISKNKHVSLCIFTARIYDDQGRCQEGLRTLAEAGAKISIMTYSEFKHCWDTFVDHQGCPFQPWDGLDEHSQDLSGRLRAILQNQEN
rCAG RNA binder = binds r(CAG) RNA repeats; r(CAG) RNA repeat, TO-PRO-1 dye displacement fluorescence; inhibition, % at 3 µM; 370,000 tested, 1.3% active; AID 651821;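 active means inhibition above the plate cutoff, the mean of all test compounds on that plate plus 3 SD, cut at about 35% in these data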;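 further: 0% = DMSO alone and 100% = 100 µM mitoxantrone as full dye displacement; higher means more dye released from RNA so lower well fluorescence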
APOBEC3G confirm = confirmation of human APOBEC3G DNA deaminase inhibitors | AID 493152 | inhibition, % at 20 µM | 890 tested, 72% active | shares compounds with A3G deaminase | recombinant A3G ssDNA deaminase, UDG/FAM-TAMRA fluorescence;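 active means inhibition reaching a set limit in any replicate at 20 µM, the limit being 80% of the first screen's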
UDG A3G counter = counter-screen for APOBEC3G inhibitors: E. coli UDG; shares compounds with A3G deaminase; UDG counterscreen, FAM/TAMRA oligo fluorescence; inhibition, % at 20 µM; 710 tested, under 10 active;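 active means compounds giving 40% or more inhibition at 20 µM in any one of the three replicates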;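 further: plate controls were DMSO wells with UDG and oligo for no effect and DMSO wells lacking both for full effect; inhibitors lower the FAM signal released by uracil excision and alkaline cleavage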
* marks the source's active call; other numbers are inactive results; ? = inconclusive; . = not tested or not shown. Compounds with a hit are over-represented: about 5.4% of the library has one in this group of screens.

SMILES | A3A deaminase | aDG glyco act | ALR inh | PHOSPHO1 block | A3G deaminase | rCAG RNA binder | APOBEC3G confirm | UDG A3G counter
CC(=O)OC12CCCN(C1)/C(=C/c1cccnc1)C2 (configuration not stated) | . | . | . | . | . | 1 | . | .
N=c1c2c(-c3ccccc3)c(-c3ccccc3)n(Cc3ccccc3)c2ncn1C1CCOCC1 | . | . | . | . | . | 4 | . | .
CC(C)OC(=O)N(C)C[C@@H]1OCc2cnnn2CCCC(=O)N([C@H](C)CO)C[C@@H]1C | . | 0 | . | . | . | 0 | . | .
Cc1ccc(-n2sc3ccccc3c2=O)cc1S(=O)(=O)N1CCCCC1 | 1 | -1 | . | 30 | 75* | 24 | 73* | .
O=C(N[C@H](Cc1ccccc1)C(=O)NCc1ccccn1)[C@H]1O[C@@H](n2ccc(=O)[nH]c2=O)[C@H](O)[C@@H]1O | . | . | . | . | . | 0 | . | .
O=C(c1ccco1)N1CCC(Oc2cccnc2)CC1 | . | . | . | . | . | 0 | . | .
Cc1ccccc1NC(=S)c1ccc2ccccc2n1 | -3 | 0 | -3 | -36 | 42* | 5 | 40* | 1
Cc1n[nH]c(=S)n1/N=C/c1ccc(-c2ccccc2[N+](=O)[O-])o1 | -5 | 0 | -18 | 8 | 45* | 4 | 68* | -6
CC(C)CN1C(=O)C[C@@]2(C(=O)N(C)c3ccc(NC(=O)C(F)(F)F)cc32)C1c1ccccc1 (some centres not stated) | . | . | . | . | . | -1 | . | .
COc1ccc(-c2cc(OC)c3c(C)oc(C)c3c(=O)c2)cc1OC | 2 | 0 | -1 | 7 | 4 | 9 | . | .
COCCCNC(=S)NNC(=S)Nc1ccc(F)cc1F | -1 | 0 | 10 | 83* | 55* | 3 | 86* | -8
CCOc1ccc(-n2c(SCC(=O)Nc3cccc4ccccc34)nnc2-c2ccncc2)cc1 | . | . | . | . | . | 4 | . | .
Cc1nc2ccc(S(=O)(=O)NCC(=O)NCc3ccccc3C)cc2s1 | . | . | . | . | . | 1 | . | .
Clc1ccc(-n2c(SCc3cccc4ccccc34)nnc2-c2cccnc2)cc1 | . | . | . | . | . | 3 | . | .
O=S(=O)(Nc1ccccc1F)c1cccc(NC(=S)NCCN2CCOCC2)c1 | -2 | 0 | 37 | . | 71* | 8 | 80* | -5
Nc1ccc2nc(-c3cccc(-c4nc5ccc(N)cc5[nH]4)n3)[nH]c2c1 | 10 | 0 | 99* | 37 | 44* | 15 | 29* | 1
CC(C(Sc1ccccc1N)c1ccccc1)[N+](=O)[O-] (configuration not stated) | 1 | 0 | ? | 53 | 65* | 5 | 26* | -2
COc1ccccc1NS(=O)(=O)c1ccc(O)cc1 | 1 | 0 | -1 | 4 | 81* | -1 | 3 | .
CC(C)(C)NS(=O)(=O)c1ccc(NC(=O)c2cc(-c3ccccc3)nc3ccccc23)cc1 | -1 | 0 | -14 | 33 | -1 | 6 | . | .
COCCCNC(=O)CN1C(=O)C2CCCCN2C(=O)c2ccccc21 (configuration not stated) | . | . | . | . | . | 0 | . | .
CCOC(=O)CSc1nc2c(sc(=S)n2-c2ccccc2)c(=O)n1-c1ccc(OC)cc1OC | 4 | 0 | . | 13 | 41* | 10 | 28* | -4
CCCC/C=C1/[C@H](c2ccc(Cl)cc2)N(Cc2ccc3c(c2)OCO3)C2=N[C@H](c3ccccc3)CC(=O)N21 | . | . | . | . | . | 10 | . | .
S=c1[nH]nc(-c2ccco2)n1-c1ccc(Br)cc1 | -1 | 0 | 74 | . | 42* | 5 | 69* | -3
CCC(C)[C@@H](C(=O)OC)N(Cc1cn(Cc2ccccc2)nn1)S(=O)(=O)c1ccccc1Br (some centres not stated) | . | . | . | . | . | -1 | . | .
Cc1ccc(C(c2nnnn2CS(=O)(=O)c2ccc(C)cc2)N2CCN(c3ncccn3)CC2)cc1 (configuration not stated) | 1 | 0 | 2 | -1 | 71* | -3 | 2 | .
SMILES | A3A deaminase | aDG glyco act | ALR inh | PHOSPHO1 block | A3G deaminase | rCAG RNA binder | APOBEC3G confirm | UDG A3G counter
CC(C)c1cc(C(=O)N(C2CCCCC2)C2CCCCC2)no1 | . | . | . | . | . | -1 | . | .
Cc1ccccc1NC(=O)Cn1nnc2ccccc21 | -3 | 0 | -9 | -18 | 50* | -3 | -8 | -6
Cc1nnn(-c2nonc2N)c1C(=O)N/N=C/c1ccccc1O | 24 | 0 | -13 | -17 | 44* | 1 | 40* | 3
O=[N+]([O-])c1ccc(Cl)c(/C=N/n2c(-c3ccncc3)n[nH]c2=S)c1 | 0 | 0 | -8 | -83 | 48* | 1 | 57* | -6
COC(=O)c1cc(=O)nc2sc(-c3ccc(F)cc3)nn12 | 6 | 0 | -4 | 95* | 42* | . | 34* | -3
CCCCn1c(=O)c2ccccc2n2c(=S)[nH]nc12 | -5 | 0 | 15 | -47 | 40* | 1 | 71* | 1
Cc1ccc(F)c(S(=O)(=O)NC(=O)C2(C)CCN2C(=O)CC2CCCCC2)c1 (configuration not stated) | . | 0 | . | . | . | 10 | . | .
Cn1c(=O)c2ccccc2n2c(=S)[nH]nc12 | -7 | 0 | 59 | -109 | 44* | 2 | 70* | 5
O=C(O)c1ccccc1C(=O)Nc1ccc(Oc2cccc3ccccc23)cc1 | . | 0 | . | 35 | . | 5 | . | .
Cc1ccc(NNS(=O)(=O)c2ccc(C)cc2)cc1 | -2 | 0 | 98* | 49 | 69* | 11 | 65* | -3
CCCCC(=O)NC(=S)NNC(=O)c1ccc(Cl)cc1Cl | . | 0 | . | 13 | . | 2 | . | .
COC(=O)CSc1nc(N)c2c3c(sc2n1)C(c1ccccc1)SC(c1ccccc1)C3 (configuration not stated) | -1 | 0 | -3 | -15 | 43* | . | 4 | 2
CCOc1ccc(-c2cc(C(=O)OC)c3n(c2=O)CCC3)cc1 | . | . | . | . | . | 0 | . | .
COCCCNC(=S)NNC(=S)Nc1ccccc1 | 2 | 0 | 96* | -6 | 42* | 2 | 72* | 2
NC(=O)NN=C1CCC(OCc2ccccc2)CC1CC(=O)O (configuration not stated) | . | 0 | . | . | . | 3 | . | .
O=C(CN(CC(=O)N1CCOCC1)S(=O)(=O)c1ccc(Br)s1)N1CCOCC1 | -1 | 1 | -3 | . | 46* | 1 | 58* | -2
COc1ccc(C(=O)CCN2CCCCCC2)cc1 | 0 | 2 | 54 | 11 | 1 | 0 | . | .
C=CCN1C(=O)/C(=C\c2ccc(OC(=O)c3ccco3)c(OC)c2)SC1=S | -3 | 0 | -3 | -23 | -7 | 7 | . | .
COC(=O)[C@H](CC(C)C)N1Cc2nnn(CC3CCCCC3)c2-c2ccccc2S1(=O)=O | . | . | . | . | . | 3 | . | .
Cc1cc(O)cc(=O)n1-c1cccc(Br)c1 | . | . | . | . | . | 3 | . | .
CCCCCC(=O)N(O)C1CC(=O)N(c2ccccc2)C1=O (configuration not stated) | 0 | -1 | 2 | 5 | 42* | 6 | 43* | 7
CCOC(=O)c1c(NC(C)=O)sc2c1CCC(C=O)=C2Sc1ccccc1 | -4 | 0 | 1 | 91* | 41* | 14 | 2 | 3
O=C1/C(=C\c2cc(Cl)c(O)c(Cl)c2)SC(=S)N1Cc1ccccc1 | . | 0 | -10 | 14 | . | 18 | . | .
